Only a selection was taken, and hits are over-represented in it overall.
Casp1 inh: qHTS Assay for Allosteric/Competitive Inhibitors of Caspase-1; P29466; Caspase-1 enzyme, Ac-WEHD-AFC fluorogenic rate; Potency, µM (top dose mostly 57.5 µM), for the others: at the top dose activity change, negative = inhibition, usual class: inhibitors; 75,000 tested, 0.03% active; AID 900, 2007;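 note: plate controls were vehicle for no effect and no substrate for full effect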
Target sequence (P29466 120-297 limits assumed): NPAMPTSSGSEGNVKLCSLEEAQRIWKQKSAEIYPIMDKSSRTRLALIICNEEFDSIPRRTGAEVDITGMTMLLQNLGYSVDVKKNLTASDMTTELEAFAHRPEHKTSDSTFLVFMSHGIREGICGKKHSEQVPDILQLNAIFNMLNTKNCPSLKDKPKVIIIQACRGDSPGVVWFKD
Target sequence (P29466 317-404 limits assumed): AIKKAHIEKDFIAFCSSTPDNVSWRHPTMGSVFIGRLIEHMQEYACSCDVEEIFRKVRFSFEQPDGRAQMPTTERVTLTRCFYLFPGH
ALOX15B inhib: qHTS Assay for Inhibitors of 15-hLO-2 (15-human lipoxygenase 2); 110,000 tested, 0.56% active; Potency, µM (top dose mostly 57.1 µM), inactives show at the top dose activity change, negative = inhibition, most hits filed as inhibitors; purified 15hLO-2, xylenol orange hydroperoxide absorbance; AID 881, 2007; note: % is set by controls: 0 for no effect and ±100 for the full control effect; nearly all actives have a fitted effect of over 60% in size
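Screening format was qHTS against 50 nM purified 15hLO-2 in Hepes pH 7.5 with detergent. Activity follows hydroperoxide formation from 45 uM arachidonic acid, measured as 573:405 nm absorbance ratio of the ferric-xylenol orange complex.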
15-hLO inh: qHTS Assay for Inhibitors of 15-hLO (15-human lipoxygenase); purified 15hLO-1, xylenol orange hydroperoxide absorbance; Potency, µM (highest dose often 57.1 µM), for the others: top-dose activity change, negative = inhibition, hits mostly inhibitors; 74,000 tested, 1.4% active; note: % is set by controls: 0 for no effect and ±100 for the full control effect; nearly all actives have a fitted effect of over 55% in size
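Compounds were preincubated 15 min at room temperature with 40 nM purified human enzyme (25 mM Hepes pH 7.5, 0.01% Triton X-100); 50 uM arachidonic acid reacted 6 min. Fe-xylenol orange detection, 30 min, absorbance ratio 573/405 nm.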
USP2a inhib: qHTS Assay for Inhibitors of Ubiquitin-specific Protease USP2a; AID 927, 2007; Ubiquitin carboxyl-terminal hydrolase 2 (Homo sapiens), O75604; USP2a enzymatic assay, qHTS inhibition; Potency, µM (top dose mostly 38.3 µM), inactives show at the highest dose activity change, negative = inhibition, usual class: inhibitors; 60,000 tested, 0.1% active; note: nearly all actives have a fitted effect of over 60% in size
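20 nM USP2 core + cpd, 30 min RT; add 20 nM Ub-PLA2/20 uM NBD C6-HPC; read Ex460/Em535 at 0 h and 2.5 h. Normalized to NEM; qHTS curve fit/classification.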
Casp7 inh: qHTS Assay for Allosteric/Competitive Inhibitors of Caspase-7; recombinant caspase-7, Ac-DEVD-AFC fluorescence rate; AID 889, 2007; Potency, µM (top dose mostly 57.5 µM), for inactives: at the highest dose activity change, negative = inhibition, usual class: inhibitors; 75,000 tested, 0.02% active; active = well fitted inhibition curve with a large enough effect in the main read-out, with a control signal flat, not every such curve was filed as active; inconclusive = small, poorly fitted or top-dose-only effect, or a change in a side signal; note: % of control where 0% means no effect
UbGFP stabilizer: Ubiquitin-GFP Assay; Potency, µM (doses to about 45.9 µM), for the others: at the top dose activation (GFP accumulation), hits mostly activators; 67,000 tested, under 10 active; Ubiquitin-GFP reporter cells, proteasome inhibition, GFP fluorescence; response scale: untreated = 0%, 10 µM MG-132 = 100%; active = well fitted activation curve with a large enough effect, not every such curve was filed as active; inconclusive = small, poorly fitted or top-dose-only effect, or another doubt; inactive = no such curve, though single readings can be large or run the other way
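U2OS cells expressing ubiquitin(G76V)-GFP, seeded overnight in 0.5% FBS medium, then treated 4 hr at 37 C across 46 uM to 2.9 nM. GFP-positive cells counted by laser cytometry (488 ex/515 em); %activity scaled between basal and 10 uM MG-132.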
* hit, by the source's call; ? = inconclusive; . = no result shown; [ ] = another dose, or the depositor's remark. Unless noted, calls come from the whole dose curve; as a rule, active = well fitted curve in the direction sought with a large enough effect; inconclusive = small, poorly fitted or top-dose-only effect, or another doubt; inactive = no such curve, though single readings can be large; an effect the other way counts as inactive or inconclusive. Potency is the fitted concentration of half-maximal effect.

SMILES | Casp1 inh | ALOX15B inhib | 15-hLO inh | USP2a inhib | Casp7 inh | UbGFP stabilizer
O=C(NC(=S)Nc1ccc(N2CCOCC2)c(Cl)c1)C(c1ccccc1)c1ccccc1 | . | 12.6µM* | . | . | . | .
O=C(O)CCCC[C@@H]1SC[C@H]2NC(=O)N[C@H]12 | . | . | . | . | . | -2.3%
CCCN1C(=O)c2cc(C(=O)O)ccc2C1O (configuration not stated) | -8.9% | -9.0% | 20µM* | . | 0.3% | 11.1%
O=C(CSc1nc2scc(-c3ccco3)c2c(=O)n1-c1ccccc1)N1CCOCC1 | -7.1% | -10.2% | 1.58µM* | 32.6% | -26.7% | -4.2%
CCOCCOC(=O)c1cccc(NC(=O)OCC)c1 | -0.2% | 4.7% | -2.9% | 2.0% | 1.3% | 13.9%
COc1ccc2ccccc2c1C1CC(=O)N2CN(Cc3ccco3)CSC2=C1C#N (configuration not stated) | -5.3% | 12.6µM* | ? | . | -13.0% | 11.9%
COc1cc(C2CC(=O)N3CN(Cc4ccco4)CSC3=C2C#N)ccc1OCc1ccccc1 (configuration not stated) | -7.2% | ? | 6.31µM* | . | -18.9% | -10.0%
COc1cc(CNCc2ccco2)ccc1OCc1ccccc1 | . | 8.0% | . | . | . | .
COC(=O)c1ccc(C(NC(=O)OCc2ccccc2)/C(=C/[C@@H](C)C(=O)NCc2cc(F)cc(F)c2)c2cccnc2)cc1 (some centres not stated) | -0.9% | 8.3% | 5.3% | . | -5.2% | .
CCN1C(=O)/C(=C2\C=Cc3ccccc3N2CC)OC1=S | -10.7% | . | -28.8% | 17.1% | -11.7% | -0.9%
Oc1ccccc1-c1cc(-c2ccccc2Cl)[nH]n1 | -2.7% | 8.3% | 12.6µM* | -1.0% | -6.9% | -4.1%
CCCCC(CC)COCC1CO1 (configuration not stated) | 2.3% | -7.5% | 2.0% | . | -0.7% | .
CC(C)n1cc(/C=C2/SC(=O)N(CC(=O)N3CCCC3)C2=O)c2ccccc21 | . | -0.2% | . | . | . | .
Nc1ccc(C(=O)Nc2nc3ccccc3s2)cc1 | . | 6.0% | . | . | . | .
Cc1cc(NC(=O)Nc2cccs2)no1 | -4.1% | -4.8% | ? | -4.8% | 0.6% | 5.2%
N#CC1=C(SCC(=O)c2ccc(Br)cc2)NC2=C(C(=O)CCC2)C1c1ccco1 (configuration not stated) | . | -10.2% | . | . | . | .
C/C=C1\CC2C=CC1C2 (configuration not stated) | -3.2% | 0.5% | -3.0% | . | 0.3% | .
Cc1ccc(O)c(-c2cc(-c3ccccc3C)[nH]n2)c1 | -4.6% | -12.8% | 15.8µM* | ? | -11.6% | -2.5%
NC(=O)CSc1nc2scc(-c3ccco3)c2c(=O)n1-c1ccccc1 | -3.4% | -22.4% | -9.2% | 1.4% | -14.8% | -3.0%
C=C(c1ccc(O)cc1)c1ccc(O)cc1 | -1.3% | ? | -28.1% | -1.9% | -0.4% | 10.0%
Nc1cc(Cl)c([N+](=O)[O-])cc1O | -1.7% | -13.2% | -15.8% | . | -5.1% | .
COc1cc(CNc2ccc(C)c(C)c2)cc(OC)c1OC | -0.8% | ? | 10µM* | -1.3% | -3.1% | -8.2%
Cc1c(N/C=C/C(=O)c2cccs2)c(=O)n(-c2ccccc2)n1C | -2.6% | -19.7% | 25.1µM* | 31.1% | -1.4% | 0.2%
Cc1ccc(Nc2ncc3c(n2)CC(c2ccco2)CC3=O)c(C)c1 (configuration not stated) | -2.5% | -4.1% | 20µM* | 39.3% | -15.1% | .
C=CCOC(=O)c1cc(-c2ccc(/C=C3\C(=O)NC(=O)C(C#N)=C3C)o2)ccc1Cl | . | 12.6µM* | . | . | . | .
CN1CCc2nc(NC(=O)c3cccc(S(=O)(=O)N4CCc5ccccc54)c3)sc2C1 | ? | 38.5% | 15.8µM* | 32.3% | ? | 7.1%
